# Assay outcomes from PubChem BioAssay.
# The list is not random: actives were taken first. Their share in the collection is about 2.3%.
# Mcl1 Noxa PPI: Mcl-1/Noxa binding inhibitors, primary screen, biochemical, TR-FRET, 1536-well; Induced myeloid leukemia cell differentiation protein Mcl-1 (Homo sapiens), Q07820; TR-FRET Mcl-1/Noxa peptide binding, 2 h; inhibition, % at 21.7 µM; actives 1.5% (n = 220,000); AID 1022, 2008;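 active = compounds that cut the protein-peptide binding signal by more than 50% relative to plate controls in a single-dose test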;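 note: His-tagged Mcl-1 with rhodamine Noxa BH3 peptide and terbium anti-His antibody; 0% = Mcl-1 plus Noxa peptide wells and 100% = peptide-only wells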
# Target sequence (Q07820 whole entry, looked up): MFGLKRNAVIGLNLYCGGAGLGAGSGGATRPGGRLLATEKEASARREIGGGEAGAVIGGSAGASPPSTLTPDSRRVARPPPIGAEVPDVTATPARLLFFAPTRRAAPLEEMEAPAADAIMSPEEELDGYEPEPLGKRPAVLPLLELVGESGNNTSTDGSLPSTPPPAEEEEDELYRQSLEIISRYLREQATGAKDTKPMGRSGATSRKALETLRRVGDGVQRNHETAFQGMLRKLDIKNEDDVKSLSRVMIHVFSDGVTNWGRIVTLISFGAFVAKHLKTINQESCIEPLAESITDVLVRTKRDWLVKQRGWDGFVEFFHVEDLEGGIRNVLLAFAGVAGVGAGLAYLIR
# GLD-1 TGE inh: GLD-1/TGE RNA complex disruptors, primary screen, biochemical, fluorescence polarization; inhibition, % at 5.96 µM; AID 2280, 2010; purified GLD-1 + fluorescein TGE RNA; actives 0.44% (n = 320,000); Female germline-specific tumor suppressor gld-1 (Caenorhabditis elegans), Q17339;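 active = percent inhibition above a per-plate cutoff, the plate mean of test compounds plus 3 SD, cut at about 30% in these data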;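 note: 0% = DMSO wells with GLD-1 and probe and 100% = wells lacking GLD-1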
# Mcl1 Bid PPI: Mcl-1/Bid binding inhibitors, primary screen, biochemical, TR-FRET, 1536-well; inhibition, % at 21.7 µM; TR-FRET Mcl-1/Bid-Dy647 peptide binding; AID 1021, 2008; Induced myeloid leukemia cell differentiation protein Mcl-1 (Homo sapiens), Q07820; actives 0.97% (n = 220,000);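 active = compounds that cut the binding signal by more than half at the single screening dose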;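 note: His-tagged Mcl-1 with europium anti-His antibody binding Bid BH3 peptide; 0% = Mcl-1 plus peptide wells and 100% = peptide-only wells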
# Bim-Mcl-1: inhibitors of Bim peptide binding to Mcl-1, primary screen, biochemical, bead-based flow cytometry, multiplex; Induced myeloid leukemia cell differentiation protein Mcl-1 (Homo sapiens), Q07820; Bim peptide-Mcl-1 binding; inhibition, % at 10 µM; actives 0.1% (n = 190,000); AID 1009, 2008; in the data active = inhibition above about 40%;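 note: 0% = no compound tracer wells and 100% = peptide blocker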
# MCL1 BIM primary: inhibitors of MCL1 binding to BIM-BH3, primary screen, biochemical, fluorescence polarization; Induced myeloid leukemia cell differentiation protein Mcl-1 (Homo sapiens), Q07820; GST-MCL1 / FITC-Bim-BH3 fluorescence polarization; inhibition, % at 10.9 µM; actives 0.68% (n = 320,000);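 active = inhibition above the mean inhibition of all tested compounds plus 3 SD, set per campaign, cut at about 40% in these data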;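 note: 0% = DMSO wells and 100% = unlabeled Bim-BH3 peptide control; higher means more loss of mP so more displacement of Bim peptide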
# Bcl-xL primary: inhibitors of human Bcl-xL, primary screen, biochemical, fluorescence polarization, HTS; AID 2129, 2009; inhibition, % at 10.9 µM; Bcl-2-like protein 1 (Homo sapiens), Q07817; actives 0.7% (n = 320,000); GST-Bcl-xL / FITC-Bim BH3 peptide fluorescence polarization;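 active = inhibition above the mean of all tested compounds plus 3 SD, cutoff set per campaign, cut at about 30% in these data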;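 note: 0% = DMSO wells and 100% = unlabeled Bim-BH3 peptide competitor; inhibitors lower millipolarization by displacing the labeled peptide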
# Target sequence (Q07817 whole entry, looked up): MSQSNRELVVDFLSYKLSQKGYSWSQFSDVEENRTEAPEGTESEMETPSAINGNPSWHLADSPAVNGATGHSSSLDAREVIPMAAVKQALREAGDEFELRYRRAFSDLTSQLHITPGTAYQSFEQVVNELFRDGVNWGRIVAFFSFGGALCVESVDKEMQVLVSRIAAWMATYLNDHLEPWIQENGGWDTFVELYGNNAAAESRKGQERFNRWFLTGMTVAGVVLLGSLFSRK
# Numbers without * were called inactive; x = no result given.
SMILES,Mcl1 Noxa PPI,GLD-1 TGE inh,Mcl1 Bid PPI,Bim-Mcl-1,MCL1 BIM primary,Bcl-xL primary
Cc1cc(Nc2ccccc2)nc(-c2ccccc2O)n1,25,8,8,2,3,0
Cc1cc(C)nc(SCc2nnc(SCC(N)=O)n2Cc2ccco2)n1,8,0,-16,1,-7,-1
O=C(NCCc1cccc(F)c1)C1CCC(=O)N(CCCc2ccccc2)C1 (stereo unspecified),x,-4,x,x,6,0
Cc1cc(C)n(CCNC(=O)c2ccc3c(c2)OCO3)n1,x,-2,x,x,2,-1
C=C(C)C(=O)Nc1cccc(C2=NOC3(C2)C[C@H](C(N)=O)N(C(=O)c2ccccc2)C3)c1 (stereo partly specified),61*,-4,-70,x,-9,0
CC[C@H](C)/C=C(C)/C=C/C1=CC2=CC(=O)[C@]3(C)OC(=O)[C@@H](C(C)=O)[C@@H]3C2=CO1,4,34*,-13,1,47*,38*
CC1CCc2c(sc3ncn(CCO)c(=O)c23)C1 (stereo unspecified),-1,3,4,1,-2,1
O=c1[nH]c(=S)[nH]c2c1C(c1ccc(Br)cc1)c1c([nH]c(=S)[nH]c1=O)O2,x,2,x,x,72*,39*
COC(=O)c1cc(Br)ccc1NC(=O)Nc1ccccc1,73*,2,-5,-6,2,5
Nc1ccccc1Nc1ccccc1,52*,-1,75*,0,1,10
CC(=O)c1ccc(S(=O)(=O)Nc2cccc(-c3ccc(N4CCOCC4)nn3)c2)cc1,x,4,x,x,-4,-2
CCc1ccc(NC(=O)NCC2CCN(c3ccc(OC)cc3)C2)cc1 (stereo unspecified),73*,1,-129,x,5,10
Cn1c(=O)n(C)c2cc(NC(=O)Cc3ccccc3[N+](=O)[O-])ccc21,x,4,x,x,-3,3
O=C1/C(=C/c2cccs2)SC(=S)N1CC(=O)N1CCCCC1CCO (stereo unspecified),x,2,x,x,14,11
CC(C)(C)[C@@H]1CCC(=O)N(CC[C@H](N=[N+]=[N-])c2ccccc2)CC1,x,6,x,x,-2,0
Cc1occc1C(=O)N=Nc1c(O)[nH]c2ccc(Br)cc12,51*,2,36,16,9,6
Nc1nc2ncc(C(=O)c3cc(Cl)cc(Cl)c3O)cc2s1,28,-6,-57,x,29,32*
COCCN(CCOC)C(=O)c1c[nH]c2ccc(S(=O)(=O)N(C)c3ccc(F)cc3)cc2c1=O,41,0,62*,-3,3,5
Cc1cc(Cn2nc(-c3ccccc3)cc2C(=O)NCC2CC2)on1,x,-6,x,x,-5,7
Cc1nc(NC(=O)c2ccccc2)sc1-c1csc(NCc2ccco2)n1,61*,-1,-12,-2,-12,-9
COc1ccc(C(c2c(O)nc[nH]c2=O)c2c(O)nc[nH]c2=O)cc1,8,6,-46,x,8,9
O=C(CN1CCc2ccccc21)NC(=O)NCc1ccccc1,-6,-9,-35,0,10,7
NS(=O)(=O)c1ccc(NC(=S)NC(=O)c2cccs2)cc1,1,5,-42,x,15,5
COc1cc2c(cc1OC)-c1cc(NCc3ccccn3)nc(=O)n1CC2,38,2,98*,10,5,12
CCCCc1nnc2c(N(C)S(=O)(=O)c3ccccc3)nc3ccccc3n12,19,-2,55*,x,-1,1
SMILES,Mcl1 Noxa PPI,GLD-1 TGE inh,Mcl1 Bid PPI,Bim-Mcl-1,MCL1 BIM primary,Bcl-xL primary
COc1ccc(NC(=O)CSc2nnnn2C)cc1S(=O)(=O)N1CCCCC1,x,-6,x,x,5,5
O=[N+]([O-])c1ccc(/C=N/NC(=S)Nc2ccc(Cl)cc2Cl)s1,87*,-12,80*,x,-3,-4
C=C(C)C(=O)Nc1cccc(C2=NOC3(C2)C[C@@H](C(N)=O)N(C(=O)c2cc([N+](=O)[O-])cc([N+](=O)[O-])c2C)C3)c1 (stereo partly specified),74*,4,-47,x,-9,-6
NC(=O)c1ccsc1NC(=O)COC(=O)/C=C/c1ccc([N+](=O)[O-])cc1,79*,6,46,x,15,0
C[C@@H]1Cc2c(O)c(O)cc(O)c2C(=O)O1,15,11,-99,x,6,7
O=C1NCCOC(=O)[C@@H](Cc2ccc(F)cc2)C/C=C\C[C@@H]1CC(=O)N(CCO)Cc1ccccc1,x,-3,x,x,x,x
CC(C)c1ccc(N2C(=NC(=O)C3CC3)SC3CS(=O)(=O)CC32)cc1 (stereo unspecified),x,3,x,x,2,3
O=C(CNC(=O)c1cccs1)N/N=C/c1ccc(O)cc1O,2,6,-49,0,15,10
COc1ccc(N2CCN(C(CNS(=O)(=O)c3ccc4c(c3)OCCO4)c3ccco3)CC2)cc1 (stereo unspecified),27,-1,-29,52*,-2,-1
O=C(COC(=O)C1CCN(S(=O)(=O)c2cc([N+](=O)[O-])ccc2Cl)CC1)Nc1ncc(Cl)cc1Cl,69*,20,-10,0,33,29
COc1cccc(-c2nn(C)c3sc(C(=O)NCc4ccc5c(c4)OCO5)cc23)c1,-16,-4,-9,0,4,3
CCOC(=O)N1CCC(N(CCN(C)C)C(=S)Nc2ccc(Oc3ccccc3)cc2)CC1,0,4,-52,-4,11,7
Nc1nn2c(-c3ccccc3)cc(=O)[nH]c2c1N=Nc1ccc(Br)cc1,92*,x,36,1,x,x
CCc1cc(=O)oc2cc3occ(-c4ccc(OC)c(F)c4)c3cc12,1,-4,67*,-25,-31,-1
CNC(=S)Nc1cc(C)ccc1OC(F)F,37,7,98*,-4,2,4
COc1ccc(-c2csc(NC(=O)CSc3nc(C)nc4sc(C(=O)O)c(C)c34)n2)cc1,99*,-5,36,x,8,15
C=C(C)C(=O)Nc1cccc(C2=NOC3(C2)C[C@H](C(N)=O)N(C(=O)COc2ccc(Cl)cc2)C3)c1 (stereo partly specified),69*,0,-129,x,12,2
COc1cccc(CN2CCN(Cc3cc(OC)c(OC)cc3OC)CC2)c1,x,0,x,x,5,6
CCOC(=O)C1CSc2[nH]c(=O)sc2C1c1ccccc1 (stereo unspecified),6,0,-9,0,6,16
Cc1cc(NC(=O)CN2CCCCCCC2)no1,21,6,64*,-4,-8,0
COc1ccc(CC(=O)OC(C)C(=O)NCc2ccc3c(c2)OCO3)cc1OC (stereo unspecified),x,-4,x,x,-5,1
